Results: PubChem BioAssay AID1224861 (National Center for Advancing Translational Sciences (NCATS), 2016)
Results filed as inconclusive are left out. Entries that show only a call come without a potency. Calls of active or inactive are those of the source. Calls come from the whole dose curve; as a rule, active = well fitted cell-killing curve with a large enough effect; inconclusive = small, poorly fitted or top-dose-only effect, or effect the other way; inactive = flat fitted curve, though single readings scatter.

Test: Compound cytotoxicity measured by an ATP content assay as a counter-screen for lead compounds in human astrocytes
Settings: human astrocytes viability, ATP luminescence; series mostly up to 46.1 µM
Experimental: National Center for Advancing Translational Sciences [NCATS] Johns Hopkins University School of Medicine Florida State University Assay Overview: Many compounds can cause cytotoxicity at high compound concentrations. […] The compound cytotoxicity may also cause side effects or toxicity in human. Thus, the compound cytotoxicity needs to be measured in each cell type and each compound incubation time - same as these in the compound screening assay. The compound cytotoxicity can be measured by cell viability assays such as the ATP content assay. We use an ATP content assay kit for cell viability measurement. It measures ATP content (level) in human astrocytes using a luminescence readout that is proportional to viable cell numbers. Decrease in the luminescence signal after the compound treatment indicates reduced cell viability and cell death caused by compound treatment.
Assay Protocol Summary: The medium for astrocytes contains AM basal medium (ScienCell, Cat.# 1801), AGS (ScienCell, Cat.# 1801), 10% FBS, and 1% Pen/Strep. The ATP content assay kit (PerkinElmer, Cat.# 6016731) was used to determine cell viability. The reagent was reconstituted and prepared as described by the manufacturer. Cells were seeded in 384- or 1536-well assay plates and cultured at 37 C with 5% CO2 for 16 to 20 hours. The typical cell seeding density in the 1536-well plate assay is 350 cells/well in 3 ul medium for astrocytes in the tissue cultured treated/PDL coated plates. Compounds were added to cells and incubated for a specific time such as 6, 24, or 72 hours before addition of the reagent mixture of the ATP content assay kit at 1:1 ratio. After incubation at room temperature for 10 minutes, the luminescence intensity in assay plates was measured using a ViewLux plate reader (PerkinElmer). […] The percentage inhibitions of the decreased cell viability by small molecules were then calculated that indicate compound cytotoxicity.

SMILES	Potency
O=C1C=CC[C@@H]2[C@H]3CCCN4CCC[C@@H](CN12)[C@@H]34	inactive
O=c1c2ccccc2[se]n1-c1ccccc1	9.75 µM (active)
CC(C)[N+](C)(CCC(C(N)=O)(c1ccccc1)c1ccccc1)C(C)C	inactive
O=C(Nc1ccc(Br)cc1)c1cc(Br)cc(Br)c1O	15.5 µM (active)
CC[n+]1c(-c2ccccc2)c2cc(N)ccc2c2ccc(N)cc21	inactive
COc1cccc2c1C(=O)c1c(O)c3c(c(O)c1C2=O)C[C@@](O)(C(=O)CO)CC3OC1CC(N2CCOC(OC)C2)C(O)C(C)O1 (some centres undefined)	inactive
Cc1ccc([N+](=O)[O-])[c]2c1[O][Hg]2	3.08 µM (active)
COP(=S)(OC)SCN1C(=O)c2ccccc2C1=O	inactive
Oc1ccc([C@H]2CNCc3c2ccc(O)c3O)cc1O	inactive
CC(C)N[C@@H]1CCn2c(=O)[nH]c3cccc(c32)[C@@H]1O	inactive
CN1CC[C@@]2(C)c3cc(OC(=O)Nc4ccccc4)ccc3N(C)[C@@H]12	inactive
CC(O)CN1CCN(CC(=O)[O-])CCN(CC(=O)[O-])CCN(CC(=O)[O-])CC1.[Gd+3] (centres undefined)	inactive
O=C1CCC[C@@H]2[C@H]3CCCN4CCC[C@@H](CN12)[C@@H]34	inactive
COC1(CS(=O)c2ccccc2)CCN(CCc2c[nH]c3ccc(F)cc23)CC1 (centres undefined)	inactive
